The source of these data is PubChem BioAssay (NCI).

Compounds without any hit were thinned out: in the full panel of roughly 79,000, 15% have a hit. Values without a mark were called inactive. Active and inactive are the calls of the source. Rule as the data show it: active = growth inhibition above about 70%; inactive = the rest.

A short description of one experiment: NCI Yeast Anticancer Drug Screen. Data for the mlh1 strain (AID 171).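 Also: 0% = growth of vehicle-treated control cultures of the same strain.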 The note with it: S. cerevisiae mlh1 strain growth inhibition; at 11.0 µM; active compounds read high. The method in brief:
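Growth of the mutant yeast strain after compound exposure, expressed as inhibition relative to vehicle-only controls.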
Take `C/C(=N\NC(=S)SCc1ccccc1)c1ccccn1`: the growth inhibition was 83% (active).
For `CN(C)c1ccc(Sc2ccc3nc(N)nc(N)c3c2)cc1`, the growth inhibition is -16%.
With `CC(=O)OCCOCNC(=S)N/N=C(\C)c1cnccn1`, the growth inhibition was 15%.
With `COc1ccc(C2c3cc4c(cc3OC(C)(O)C2C)OCO4)c(OC)c1` (centres undefined), the growth inhibition is 3%.
The same measure, in the same setting: with `COc1cc(C2SCC(=O)N2c2ccc(-c3ccc(-n4c(-c5ccccc5)nc5ccccc5c4=O)cc3)cc2)cc(OC)c1OC` (centres undefined) the figure was 1%; with `COc1ccc(Br)c(C(=O)Sc2nnnn2-c2cccc(Cl)c2)c1`, -25%; with `O=C(NNc1ccnc2cc(Cl)ccc12)/C(=C\c1ccccc1Cl)NC(=O)c1ccccc1`, 7%.
As to `CSC(=S)Nc1cccc(C)n1`, the growth inhibition was -35%.
`O=C(/C=C\c1ccc(Cl)cc1Cl)c1cccs1`: the growth inhibition is 1%.
Regarding `COc1ccc(-c2cn(-c3ccc(I)cc3)c3ncnc(N)c23)cc1`, the growth inhibition was -5%.
As for `CN(C)c1ccc(C(C#N)=C(C#N)C#N)cc1`, the growth inhibition was -3%.
`COc1cc(/C=C2\CCc3ccccc3C2=O)cc(OC)c1OC`: the growth inhibition was -11%.
Still for that read-out and setting: with `CC(C)/C(Cl)=N\OC(=O)Nc1cccc(Cl)c1` the figure was 0%; with `CC1(C)[C@@H]2CC[C@]1(C)[C@H](OC(=O)CSC#N)C2`, 29%.
Take `NNC(=O)CCc1ccc2ccc3ccccc3c2c1`: the growth inhibition was 5%.
Take `COc1ccc(/C(C)=N/OC(=O)c2c(-c3ccccc3Cl)noc2C)cc1CN1CCOCC1`: the growth inhibition was -27%.
In the case of `C=CC(C)(O)CCC1C(=C)C(O)CC2C(C)(C)CCCC12C` (centres undefined), the growth inhibition is -17%.
Take `S=C(Nc1ccc(Cl)c(Cl)c1)SCc1ccc2c(c1)OCO2`: the growth inhibition was 99% (active).
Same read-out and setting: with `COc1cc(C2C3=C(COC3=O)Oc3cc4c(cc32)OCO4)ccc1O` (centres undefined) the figure was -4%.
For `S=C(Nc1ccc(Cl)cc1)SC1CCCCC1`, the growth inhibition is 50%.
On the same count and under the same terms, the result for `Nc1nc(-c2cccnc2)cc(-c2cc(-c3cccnc3)nc(N)n2)n1` reads -13%.
With `c1ccc(-c2nc3cccnc3s2)cc1`, the growth inhibition is 2%.
On the same count and under the same terms, the result for `O=[N+]([O-])c1cc(CCl)ccc1CCl` reads 58%.
Regarding `COc1ccc(/C=C2\SC(=S)N(/C=C/c3nc4ccccc4[nH]c3=O)C2=O)cc1OC`, the growth inhibition is 28%.
In the case of `CCCN(CCC)CC(O)c1cc(-c2ccc(Cl)cc2)nc2c(C)c(Cl)ccc12` (centres undefined), the growth inhibition was 99% (active).
Consider `O=C(Nc1ccccc1)OCCc1ccc(Cl)c(Cl)c1`, for which the growth inhibition was 22%.
On to `CC(O)C(O)C(O)C(/C=N\Nc1ccccc1)=N/Nc1ccccc1` (centres undefined), for which the growth inhibition is 6%.
As to `C#CCCCc1ccccc1`, the growth inhibition was -26%.
Still for that read-out and setting: with `CC(=O)Cc1ccc[cH-]1.[Fe+2].c1cc[cH-]c1` the figure was -2%.
`Cc1cc(I)ccc1N`: the growth inhibition is 10%.
On the same count and under the same terms, the result for `FC(F)(F)c1cc(NC(=S)N2c3ccccc3-n3cccc3C2c2cccnc2)cc(C(F)(F)F)c1` (centres undefined) reads -4%; that for `CC(C)(CN1CCCCC1)C(=O)CC(SCCS(=O)(=O)O)c1ccc(Br)cc1` (centres undefined), 17%.
For the molecule `C[Si](C)(C)CNC(=O)OCc1ccccc1`, the growth inhibition is 4%.
With `CC(C(=O)N1C(=O)N(C(=O)[C@H](C)C(O)c2ccccc2)[C@H](c2ccccc2)[C@H]1c1ccccc1)[C@@H](O)c1ccccc1` (some centres undefined), the growth inhibition is 14%.
For `Oc1cccc2c(Cl)ccnc12`, the growth inhibition was 98% (active).
On to `O=C1C=CC(=C(c2ccccc2)c2ccccc2)c2ccccc21`, for which the growth inhibition was -3%.
On to `S=C(S)NN1CCOCC1`, for which the growth inhibition is 30%.

Still in this experiment, the particulars now being: S. cerevisiae mlh1 strain growth inhibition; at 33.0 µM; active compounds read high.
As to `C/C(=N\NC(=S)SCc1ccccc1)c1ccccn1`, the growth inhibition is 96% (active).
Consider `CN(C)c1ccc(Sc2ccc3nc(N)nc(N)c3c2)cc1`, for which the growth inhibition is -9%.
In the case of `CC(=O)OCCOCNC(=S)N/N=C(\C)c1cnccn1`, the growth inhibition is 49%.
The same measure, in the same setting: with `COc1ccc(C2c3cc4c(cc3OC(C)(O)C2C)OCO4)c(OC)c1` (centres undefined) the figure was 6%; with `COc1cc(C2SCC(=O)N2c2ccc(-c3ccc(-n4c(-c5ccccc5)nc5ccccc5c4=O)cc3)cc2)cc(OC)c1OC` (centres undefined), -1%.
On the same count and under the same terms, with `COc1ccc(Br)c(C(=O)Sc2nnnn2-c2cccc(Cl)c2)c1` the figure was 3%; with `O=C(NNc1ccnc2cc(Cl)ccc12)/C(=C\c1ccccc1Cl)NC(=O)c1ccccc1`, 26%.
As for `CSC(=S)Nc1cccc(C)n1`, the growth inhibition is -12%.
For the molecule `O=C(/C=C\c1ccc(Cl)cc1Cl)c1cccs1`, the growth inhibition is 7%.
Turning to `COc1ccc(-c2cn(-c3ccc(I)cc3)c3ncnc(N)c23)cc1`, the growth inhibition was 10%.
As to `CN(C)c1ccc(C(C#N)=C(C#N)C#N)cc1`, the growth inhibition is -6%.
Turning to `COc1cc(/C=C2\CCc3ccccc3C2=O)cc(OC)c1OC`, the growth inhibition was 21%.
Consider `CC(C)/C(Cl)=N\OC(=O)Nc1cccc(Cl)c1`, for which the growth inhibition is 0%.
In the case of `CC1(C)[C@@H]2CC[C@]1(C)[C@H](OC(=O)CSC#N)C2`, the growth inhibition was 73% (active).
In the case of `NNC(=O)CCc1ccc2ccc3ccccc3c2c1`, the growth inhibition was 9%.
With `COc1ccc(/C(C)=N/OC(=O)c2c(-c3ccccc3Cl)noc2C)cc1CN1CCOCC1`, the growth inhibition was 14%.
With `C=CC(C)(O)CCC1C(=C)C(O)CC2C(C)(C)CCCC12C` (centres undefined), the growth inhibition was 9%.
Regarding `S=C(Nc1ccc(Cl)c(Cl)c1)SCc1ccc2c(c1)OCO2`, the growth inhibition was 99% (active).
Turning to `COc1cc(C2C3=C(COC3=O)Oc3cc4c(cc32)OCO4)ccc1O` (centres undefined), the growth inhibition is 8%.
On to `S=C(Nc1ccc(Cl)cc1)SC1CCCCC1`, for which the growth inhibition is 98% (active).
The same measure, in the same setting: with `Nc1nc(-c2cccnc2)cc(-c2cc(-c3cccnc3)nc(N)n2)n1` the figure was -14%; with `c1ccc(-c2nc3cccnc3s2)cc1`, -2%.
As to `O=[N+]([O-])c1cc(CCl)ccc1CCl`, the growth inhibition is 95% (active).
For `COc1ccc(/C=C2\SC(=S)N(/C=C/c3nc4ccccc4[nH]c3=O)C2=O)cc1OC`, the growth inhibition was 76% (active).
Consider `CCCN(CCC)CC(O)c1cc(-c2ccc(Cl)cc2)nc2c(C)c(Cl)ccc12` (centres undefined), for which the growth inhibition was 98% (active).
Same read-out and setting: the result for `O=C(Nc1ccccc1)OCCc1ccc(Cl)c(Cl)c1` reads 46%.
As for `CC(O)C(O)C(O)C(/C=N\Nc1ccccc1)=N/Nc1ccccc1` (centres undefined), the growth inhibition is 68%.
`C#CCCCc1ccccc1`: the growth inhibition is 19%.
As to `CC(=O)Cc1ccc[cH-]1.[Fe+2].c1cc[cH-]c1`, the growth inhibition is 7%.
Turning to `Cc1cc(I)ccc1N`, the growth inhibition was 89% (active).
The same measure, in the same setting: with `FC(F)(F)c1cc(NC(=S)N2c3ccccc3-n3cccc3C2c2cccnc2)cc(C(F)(F)F)c1` (centres undefined) the figure was -4%.
As for `CC(C)(CN1CCCCC1)C(=O)CC(SCCS(=O)(=O)O)c1ccc(Br)cc1` (centres undefined), the growth inhibition is 26%.
The same measure, in the same setting: with `C[Si](C)(C)CNC(=O)OCc1ccccc1` the figure was 18%; with `CC(C(=O)N1C(=O)N(C(=O)[C@H](C)C(O)c2ccccc2)[C@H](c2ccccc2)[C@H]1c1ccccc1)[C@@H](O)c1ccccc1` (some centres undefined), 45%.
For `Oc1cccc2c(Cl)ccnc12`, the growth inhibition was 97% (active).
Same read-out and setting: with `O=C1C=CC(=C(c2ccccc2)c2ccccc2)c2ccccc21` the figure was 1%; with `S=C(S)NN1CCOCC1`, 34%.
